{"source": "PubChem BioAssay AID1347076", "about": "(National Center for Advancing Translational Sciences (NCATS), 2019)", "note": "In all, about 400,000 compounds went through this assay and about 13,000 (3.2%) were called active. Roughly 18% stayed inconclusive and do not appear here. The call rests on the fitted dose curve; in most records, active means well fitted cell-killing curve with a large enough effect; inconclusive means small, poorly fitted or top-dose-only effect, or effect the other way; inactive means flat fitted curve, though single readings scatter. What follows is part of a selection rich in actives, with near analogues and random picks from the rest. A call without a number means that no potency is given here. Potency means the concentration at half of the fitted maximal effect."}
{"test": "qHTS assay for MDR1-selective chemotherapeutics: Primary screen using the drug-selected MDR subline cells KB-V1; further: nearly all actives have a fitted effect of over 60% in size", "settings": "KB-V1 MDR cells viability, CellTiter-Glo, 72 h; series mostly up to 46.1 µM", "procedure,_shortened": "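Cells of the MDR subline KB-V1 are plated, dosed with compound at multiple concentrations, and incubated 72 h at 37 degrees C; CellTiter-Glo is then added and luminescence read after 10 min.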"}
{"smiles": "Cc1ccc(N(Cc2ccc(C(=O)Nc3ccccc3C(=O)NCc3ccco3)cc2)S(C)(=O)=O)cc1C", "Potency": "2.06 µM (active)"}
{"smiles": "CC(C)Cc1ccc(S(=O)(=O)N2CCN(C(=O)c3ccco3)CC2)cc1", "Potency": "7.31 µM (active)"}
{"smiles": "C=CCn1c(SCC(=O)Nc2ccc(NC(C)=O)cc2)nc2sc(C)c(C)c2c1=O", "Potency": "inactive"}
{"smiles": "CCc1nc2c(OCc3ccccc3)cccn2c1N(C)C(=O)c1ccco1", "Potency": "inactive"}
{"smiles": "O=C1NC[C@H](Cc2ccc(O)cc2)N(C[C@H]2CCCN2C[C@H](Cc2ccccc2)N2C[C@H](Cc3ccccc3)N(CCc3ccccc3)C(=O)C2=O)C1=O", "Potency": "inactive"}
{"smiles": "CC(=O)Nc1ccc(NC(=O)[C@@H](NC(=O)c2cccc(C)c2)C(C)C)cc1", "Potency": "inactive"}
{"smiles": "CC(=O)c1nn(-c2ccccc2)c(=Nc2ccccc2)cc1C", "Potency": "inactive"}
{"smiles": "Cc1nnc(-c2ccc(Oc3ccc(C)c(C)c3)c([N+](=O)[O-])c2)o1", "Potency": "14.6 µM (active)"}
{"smiles": "Cc1ccc(S(=O)(=O)N/N=C\\c2cc3c(cc2[N+](=O)[O-])OCO3)cc1", "Potency": "inactive"}
{"smiles": "COc1ccc(C2=Nc3ccccc3NC(=O)C2N(C(=O)c2cc3ccccc3[nH]2)c2ccccc2)cc1", "note": "(stereo not drawn)", "Potency": "inactive"}
{"smiles": "C[C@H]1CN([C@@H](C)CO)C(=O)CCCn2cc(nn2)CO[C@@H]1CN(C)S(=O)(=O)c1ccc(-n2cccn2)cc1", "Potency": "inactive"}
{"smiles": "COc1ccccc1NC(=O)C1=C(C)Nc2ncnn2C1c1sccc1C", "note": "(stereo not drawn)", "Potency": "inactive"}
{"smiles": "CN[C@H]1C[C@H]2c3cc(Oc4ccccc4C)ccc3CCN2C(=O)[C@H]1[C@H](C)O", "Potency": "inactive"}
{"smiles": "O=S(=O)(NCCc1csc(-c2ccccc2)n1)c1cccnc1", "Potency": "inactive"}
{"smiles": "Cc1ccn(CC(=O)NC2CCCN(Cc3ccccc3F)C2)n1", "note": "(stereo not drawn)", "Potency": "inactive"}
{"smiles": "COc1ccc(C)cc1-n1c(-c2ccc(C)cc2)cc2c1CC(C)(C)CC2=O", "Potency": "inactive"}
{"smiles": "Brc1ccccc1C1N=C(c2ccccc2)NO1", "note": "(stereo not drawn)", "Potency": "inactive"}
{"smiles": "O=c1[nH]c(CN2CCN(S(=O)(=O)c3ccc4c(c3)OCCO4)CC2)nc2sc3c(c12)CCCC3", "Potency": "inactive"}
{"smiles": "O=c1[nH]c(=O)n(Cc2ccco2)c2c1C(C(F)(F)F)(C(F)(F)F)N=C(c1ccco1)N2", "Potency": "inactive"}
{"smiles": "O=C(C[n+]1ccncc1)c1ccc2c(c1)CCCC2", "Potency": "inactive"}
{"smiles": "COC(=O)C(C)Oc1ccc2c(c1)O/C(=C\\c1cccc(Br)c1)C2=O", "note": "(stereo not drawn)", "Potency": "inactive"}
{"smiles": "COc1ccc(-c2c(C)cc3oc(=O)cc(-c4ccccc4)c3c2C)cc1F", "Potency": "inactive"}
{"smiles": "CCOC(=O)c1c(NC(=O)CSc2nnc(Cc3csc(N)n3)n2C)sc(C)c1C", "Potency": "inactive"}
{"smiles": "FC(F)(F)c1cccc(N/N=C/c2ccccc2)c1", "Potency": "inactive"}
{"smiles": "Cc1ccnc(N2CCC(C(=O)NC3CCCCCC3)CC2)n1", "Potency": "16.4 µM (active)"}
{"smiles": "COc1ccc(S(=O)(=O)Nc2ccc3oc(C)c(C(C)=O)c3c2)cc1", "Potency": "2.59 µM (active)"}
{"smiles": "CS(=O)(=O)N(CC(=O)NCc1ccco1)c1ccc2c(c1)OCO2", "Potency": "inactive"}
{"smiles": "CCOC(=O)C1CCCN(S(=O)(=O)c2cc(-c3cc(C)no3)ccc2OC)C1", "note": "(stereo not drawn)", "Potency": "inactive"}
{"smiles": "O=C(Nc1ccccn1)C1CCN(S(=O)(=O)c2ccccc2)CC1", "Potency": "18.4 µM (active)"}
{"smiles": "CCS(=O)(=O)c1ccc(O)c(NC(=O)COc2ccc(Cl)cc2)c1", "Potency": "inactive"}
{"smiles": "Cc1nnc(NC(=O)Nc2ccc(Cl)c(Cl)c2)s1", "Potency": "18.4 µM (active)"}
{"smiles": "CCN(CC)c1nc(C#N)nc(OC)n1", "Potency": "inactive"}
{"smiles": "O=C(NNC1=NCCC1)c1cccc(S(=O)(=O)N2CCCCC2)c1", "Potency": "inactive"}
{"smiles": "CN(C)CCNC(=O)c1ccc(Cl)c2cc3ccccc3nc12", "Potency": "2.06 µM (active)"}
{"smiles": "Clc1ccccc1CSc1nncn2c1cc1occc12", "Potency": "inactive"}
{"smiles": "CCN(C(=O)Nc1cccc2ccccc12)c1ccccc1", "Potency": "inactive"}
{"smiles": "O=C(CN1CCN(c2ccc(F)cc2)CC1)Nc1ccccc1", "Potency": "inactive"}
{"smiles": "COc1ccc(C)c(Cn2c(-c3nonc3N)nc3ccccc32)c1", "Potency": "2.31 µM (active)"}
{"smiles": "CO[C@@H]1CN(C)C(=O)c2cc(NC(=O)C3CC3)ccc2OC[C@H](C)N(C(=O)CN2CCOCC2)C[C@@H]1C", "Potency": "inactive"}
{"smiles": "O=C(COc1ccccc1C(=O)Nc1ccccc1)Nc1cccc(F)c1", "Potency": "inactive"}
{"smiles": "CNC(=S)N/N=C/c1ccc(OCc2ccccc2)c(Br)c1", "Potency": "inactive"}
{"smiles": "Cc1ccc(Cn2c(=O)n(CCCC(=O)NCc3ccccc3Cl)c(=O)c3ccccc32)cc1", "Potency": "inactive"}
{"smiles": "CC(=O)NC(c1ccccc1)c1nc(-c2cccc(C(C)C)c2)cs1", "note": "(stereo not drawn)", "Potency": "inactive"}
{"smiles": "CC1(C(=O)NS(=O)(=O)C2CC2)CCCN(C(=O)CSc2ccccc2)C1", "note": "(stereo not drawn)", "Potency": "inactive"}
{"smiles": "CCOc1cc(/C=N/O)ccc1OCc1ccccc1F", "Potency": "inactive"}
{"smiles": "CC(=O)NCCC(=O)Nc1cc(S(=O)(=O)N2CCOCC2)ccc1N1CCOCC1", "Potency": "inactive"}
{"smiles": "CCOc1ccccc1NC(=O)Cn1nnc(C(=O)NCc2cccs2)c1N", "Potency": "0.58 µM (active)"}
{"smiles": "CCc1nc2ccccc2c(C(=O)NCc2ccc(OC)cc2)c1C", "Potency": "inactive"}
{"smiles": "CCc1nn(CC(=O)Nc2cccc(C)c2C)c(=O)c2cc3sccc3n12", "Potency": "inactive"}
{"smiles": "COC(=O)N/N=C/c1cn(CCCOc2ccc(C)cc2)c2ccccc12", "Potency": "18.4 µM (active)"}
{"smiles": "CCOC(=O)c1c(NC(=O)COC(=O)c2ccc(S(=O)(=O)C(F)F)cc2)sc(C(=O)N(C)C)c1C", "Potency": "inactive"}
{"smiles": "CS(=O)(=O)N1CCN(c2ccc(C(=O)NC3C4CC5CC(C4)CC3C5)cc2[N+](=O)[O-])CC1", "note": "(stereo not drawn)", "Potency": "11.6 µM (active)"}
{"smiles": "c1cc(-c2nn[nH]n2)ccc1CN1CCCCC1", "Potency": "inactive"}
{"smiles": "CCCCCCCCN1C(=O)[C@H](CC(=O)NCC23CC4CC(CC(C4)C2)C3)C[C@@]2(C(=O)OC)CCCCC=C12", "Potency": "inactive"}
{"smiles": "Cc1cccc2nc(CSc3nc4[nH]ncc4c(=O)n3-c3cccc(Cl)c3)cc(=O)n12", "Potency": "23.1 µM (active)"}
{"smiles": "COc1ccc(C(=O)OCC(=O)Nc2cc(C)on2)cc1F", "Potency": "inactive"}
{"smiles": "CC(=O)Nc1ccc(C=Cc2ccc([N+](=O)[O-])cc2)cc1", "Potency": "inactive"}
{"smiles": "CNS(=O)(=O)c1ccc2c(c1)[nH]c(=S)n2C", "Potency": "inactive"}
{"smiles": "O=C(C[C@H]1CC[C@H]2[C@@H](COC[C@H](O)CN2C(=O)c2ccccn2)O1)N1CCN(c2ccccc2)CC1", "Potency": "inactive"}
{"smiles": "Cc1ccc(S(=O)(=O)Cc2cc(-c3ccc(Cl)cc3)no2)cc1", "Potency": "inactive"}
{"smiles": "Cc1cc(Nc2ccc(C(=O)N3CCCCC3)cc2)c2cccc(C)c2n1", "Potency": "inactive"}
{"smiles": "O=C(NC1CCCC1)c1cc(-c2ccccc2)on1", "Potency": "16.4 µM (active)"}
{"smiles": "O=C(NC1CCN(C(=S)Nc2ccc(Cl)cc2)CC1)C1CCCCC1", "Potency": "inactive"}
{"smiles": "O=C(CSc1ncc(CO)n1Cc1ccc(Cl)cc1)NCc1ccc(F)cc1", "Potency": "inactive"}
{"smiles": "Cc1nnc(C)n1-c1ccc(C(=O)Nc2cccc(Br)c2)cc1", "Potency": "inactive"}
{"smiles": "Cc1cc(C(=O)CSc2nc(N)cc(=O)[nH]2)c(C)n1CCc1ccc(Cl)cc1", "Potency": "inactive"}
{"smiles": "Cc1cc2nc(C)n(CCCNC(=O)Nc3ccccc3)c2cc1C", "Potency": "23.1 µM (active)"}
{"smiles": "Cc1ccc(S(=O)(=O)c2nnn3c2nc(N2CCN(c4ccccc4F)CC2)c2cc(Cl)ccc23)cc1C", "Potency": "inactive"}
{"smiles": "O=C(OCc1cc2ccccc2[nH]c1=O)c1cccnc1", "Potency": "inactive"}
{"smiles": "COc1cccc(Nc2nc(N)c([N+](=O)[O-])c(NCc3ccco3)n2)c1", "Potency": "inactive"}
{"smiles": "COc1ccc(-c2cc(NC=O)c3ncc(-c4cccc(C(=O)N(C)C)c4)n3c2)c(OC)c1", "Potency": "inactive"}
{"smiles": "Oc1c(Br)cccc1/C=N/Nc1c(F)c(F)c(F)c(F)c1F", "Potency": "25.9 µM (active)"}
{"smiles": "CN(C)S(=O)(=O)c1ccc2oc(SCC(=O)Nc3ccccc3F)nc2c1", "Potency": "inactive"}
{"smiles": "O=C(O)C1CCCCC1C(=O)Nc1ccc(Cl)cc1", "note": "(stereo not drawn)", "Potency": "inactive"}
{"smiles": "Cc1ccc2nc(CN3CCN(S(=O)(=O)c4ccc(C)c(C)c4)CC3)oc2c1", "Potency": "inactive"}
{"smiles": "COc1ccc(NC(=O)CN(C)C(=O)c2cc(C)oc2C)cc1", "Potency": "inactive"}
{"smiles": "O=C(NC1C2CC3CC(C2)CC1C3)c1ccc(N2CCNCC2)c([N+](=O)[O-])c1", "note": "(stereo not drawn)", "Potency": "inactive"}
{"smiles": "COC(=O)c1ccc(CSc2nc3ccccc3c(=O)n2-c2cccc(OC)c2)o1", "Potency": "inactive"}
{"smiles": "COCCCNC(NC(=O)c1ccc(OC)cc1)C(Cl)(Cl)Cl", "note": "(stereo not drawn)", "Potency": "inactive"}
{"smiles": "Cc1cccc(CNC(=O)c2cnc3sc(N4CCCCC4)nn3c2=O)c1", "Potency": "inactive"}
{"smiles": "Cn1c(=O)c2c(nc(NCc3ccccc3)n2CC(N)=O)n(C)c1=O", "Potency": "inactive"}
{"smiles": "Cc1ccc2[nH]c(=O)c(COC(=O)c3ccccn3)cc2c1", "Potency": "16.4 µM (active)"}
{"smiles": "Cc1ccn2c(-c3csc(Nc4ccc(C(=O)O)cc4)n3)c(C)nc2c1", "Potency": "inactive"}
{"smiles": "Oc1ccc(Br)cc1C1C=C(c2ccc3c(c2)OCO3)NC(c2ccc(Cl)cc2)N1", "note": "(stereo not drawn)", "Potency": "inactive"}
{"smiles": "CCC(=O)N1CCc2cc(Br)c(S(=O)(=O)NCCN3CCCCC3CC)cc21", "note": "(stereo not drawn)", "Potency": "10.3 µM (active)"}
{"smiles": "CSc1nc(N(C)NC(=O)c2cccc(C)c2)c2ccccc2n1", "Potency": "0.206 µM (active)"}
{"smiles": "O=C(CSc1nccn1Cc1ccc(Cl)cc1)NCc1ccccc1", "Potency": "inactive"}
{"smiles": "COc1ccc(C(=O)N2CCCCC2c2cc(C(=O)Nc3ccccc3)no2)cc1", "note": "(stereo not drawn)", "Potency": "inactive"}
{"smiles": "COc1cc(NC(=O)CCn2nc(C)cc2C)cc(OC)c1OC", "Potency": "inactive"}
{"smiles": "Cc1cc(Br)cn2c(Cc3cccc(F)c3)c(-c3cccc(Br)c3)nc12", "Potency": "inactive"}
{"smiles": "COc1cccc(CNc2nc(NCc3cccs3)nc3ccsc23)c1", "Potency": "inactive"}
{"smiles": "COc1ccc(C(=O)NC2CC(C)(C)NC(C)(C)C2)cc1OC", "Potency": "inactive"}
{"smiles": "O=c1c(=O)n(Cc2c(F)cccc2Cl)ccn1Cc1ccccc1", "Potency": "inactive"}
